Test [1] has as its system Wnt5a (protein binding on small-molecule microarray). The test can be described thus: Wnt5a binders on small-molecule microarray, primary screen, biophysical, 635/667 nm fluorescence (AID 1142).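 Note: fluorescence read at 667 nm with signal to noise per printed feature.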 To be noted: 635 nm fluorescence, higher = more signal.
Test [2] is described as follows: cell viability in Huh7 cells, primary screen, cytotoxicity control for HCV replication inhibitor project, CellTiter-Glo luminescence, basal, 48 h (AID 1143).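 Note: Huh7 hepatoma cells carrying a hepatitis C replication reporter with no stimulus; test concentration not given here.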 To be noted: Huh7 HCV replicon, higher = more signal, called active from +8 up or from −8 down.
Test [3] is described as follows: P. aeruginosa biofilm formation inhibitors, primary screen, PAO1 strain, BacTiter-Glo luminescence, LB-PBS (AID 1144). To be noted: 12 h, higher = more signal.
The nature of test [4]: CREB reporter modulators without forskolin, primary screen, cell-based, PC12, CRE-LacZ reporter, unstimulated (AID 1145). To be noted: no forskolin, luminescence, 4.5 h, higher = more signal, called active from +8 up or from −8 down.
Test [5] is described as follows: CREB reporter modulators under forskolin, primary screen, cell-based, PC12, CRE-LacZ reporter, forskolin-stimulated (AID 1146).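 Note: PC12 cells with 6xCRE LacZ reporter stimulated by forskolin 10 µM; beta-galactosidase reporter signal reflecting CREB driven transcription.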 To be noted: luminescence, 4.5 h, higher = more signal, called active from +8 up or from −8 down.
For test [6], the target named is Streptavidin (Streptomyces avidinii) (UniProt P22629). In words: streptavidin binders on small-molecule microarray, primary screen, artefact control for SMM compound annotation, biophysical, 635/667 nm fluorescence (AID 1147).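 Note: signal reflects streptavidin binding to arrayed compounds as a control protein.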 To be noted: streptavidin binding, higher = more signal.
The nature of test [7]: small-molecule binders of probe aInhba, primary screen, biochemical, small-molecule microarray, 635/667 nm fluorescence (AID 1148).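 Note: score merges 667nm spot fluorescence with signal-to-noise for antibody binding to printed compounds.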 To be noted: higher = more signal.
Test [8] deals with Torsin-1A (Homo sapiens) (UniProt O14656). The test can be described thus: torsin A binders from cell lysate, primary screen, small-molecule microarray, wild-type, 635/667 nm (AID 1149). To be noted: COS7 hTOR1A-WT lysate, 635 nm fluorescence, higher = more signal.
For test [9] the target is unchanged. In words: small-molecule binders of mutant TOR1A in lysate, primary screen, cell lysate, small-molecule microarray, COS7 lysate, 635/667 nm fluorescence (AID 1150).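 Note: score pools 667 nm emission and signal to noise measuring lysate protein binding.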 To be noted: COS7 hTOR1A mutant lysate, 635 nm fluorescence, higher = more signal.
The test system of test [10] is Sonic hedgehog protein (Shh). The test can be described thus: small-molecule binders of Shh protein, primary screen, biochemical, small-molecule microarray, 635/667 nm fluorescence (AID 1151).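 Note: Shh protein binding to compounds spotted on small-molecule microarray slides; score combines spot fluorescence intensity with signal-to-noise across triplicate slides.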 To be noted: small-molecule microarray binding, 635 nm fluorescence; higher = more signal.
Test [11] can be described thus: E. coli DRC41 culture turbidity changes, primary screen, E. coli filamentation inducer project, strain DRC41, OD650, 48 h (AID 1152).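 Note: E. coli MC1000 strain DRC41 lacking acrAB efflux pump and sulA.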 To be noted: E. coli DRC41 (acrAB sulA), higher = more signal, called active from +8 up or from −8 down.
A short description of test [12]: small-molecule binders of probe aLefty1, primary screen, biochemical, small-molecule microarray, 635/667 nm fluorescence (AID 1153).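 Note: score merges spot fluorescence with signal-to-noise ratio from the scanned slide images.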 To be noted: higher = more signal.
A short description of test [13]: PSAC antagonists in infected red cells, primary screen, cell-based, P. falciparum Indochina, OD700, 1 h (AID 1154). To be noted: P. falciparum Indochina infected RBC osmotic lysis, higher = more signal, called active from +8 up or from −8 down.
Test [14] in a line: PSAC antagonists in infected red cells, primary screen, cell-based, P. falciparum Indochina, OD700, 2 h (AID 1155).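 Note: lysis reports solute entry through the parasite surface anion channel PSAC; channel blockers reduce lysis of infected cells.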 To be noted: P. falciparum Indochina infected erythrocytes, osmotic lysis OD700; higher = more signal, called active from +8 up or from −8 down.
A short description of test [15]: osmotic lysis modulators in infected erythrocytes, primary screen, PSAC antagonist project, cell-based, P. falciparum Indochina, OD700, 3 h (AID 1156). To be noted: higher = more signal, called active from +8 up or from −8 down.
Test [16] is described as follows: PSAC antagonists in infected red cells, primary screen, cell-based, P. falciparum Indochina, OD700, 18 h (AID 1157). To be noted: P. falciparum Indochina infected erythrocytes, osmotic lysis OD700, 18 h; higher = more signal, called active from +8 up or from −8 down.
Test [17] can be described thus: modulators of S6 phosphorylation in cells, primary screen, cell-based, A549, cytoblot, luminescence, serum-stimulated (AID 1158).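 Note: serum-stimulated A549 lung adenocarcinoma cells; signal is phosphorylated S6 detected by cytoblot immunostaining with HRP secondary.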 To be noted: A549 phospho-S6 cytoblot, 5 h, higher = more signal.
The target of test [18] is NADPH oxidase 2 (Homo sapiens) (UniProt P04839). In words: NOX2-dependent H2O2 signal modulators, primary screen, NOX inhibitor project, cell-based, HEK293-NOX2, PMA-stimulated, Amplex Red fluorescence (AID 1159). Note: test concentration not given here. To be noted: 45 min, higher = more signal, called active from +8 up or from −8 down.
Test [19] deals with NADPH oxidase 4 (Homo sapiens) (UniProt Q9NPH5). The test can be described thus: NOX4-dependent H2O2 signal modulators, primary screen, NOX inhibitor project, cell-based, HEK293-NOX4, tetracycline-induced, Amplex Red fluorescence (AID 1160). To be noted: 45 min, higher = more signal, called active from +8 up or from −8 down.
Test [20] concerns the target NADPH oxidase 5 (Homo sapiens) (UniProt Q96PH1). The test can be described thus: NOX5-dependent H2O2 signal modulators, primary screen, NOX inhibitor project, cell-based, HEK293-NOX5, Amplex Red fluorescence (AID 1161). To be noted: HEK293-NOX5, ionomycin, 45 min, higher = more signal.

The structures appear in SMILES notation. The source made the active and inactive calls. Unless noted, the rule behind the calls is not given here.

Chain of NADPH oxidase 2 (Homo sapiens) (P04839 whole entry, looked up): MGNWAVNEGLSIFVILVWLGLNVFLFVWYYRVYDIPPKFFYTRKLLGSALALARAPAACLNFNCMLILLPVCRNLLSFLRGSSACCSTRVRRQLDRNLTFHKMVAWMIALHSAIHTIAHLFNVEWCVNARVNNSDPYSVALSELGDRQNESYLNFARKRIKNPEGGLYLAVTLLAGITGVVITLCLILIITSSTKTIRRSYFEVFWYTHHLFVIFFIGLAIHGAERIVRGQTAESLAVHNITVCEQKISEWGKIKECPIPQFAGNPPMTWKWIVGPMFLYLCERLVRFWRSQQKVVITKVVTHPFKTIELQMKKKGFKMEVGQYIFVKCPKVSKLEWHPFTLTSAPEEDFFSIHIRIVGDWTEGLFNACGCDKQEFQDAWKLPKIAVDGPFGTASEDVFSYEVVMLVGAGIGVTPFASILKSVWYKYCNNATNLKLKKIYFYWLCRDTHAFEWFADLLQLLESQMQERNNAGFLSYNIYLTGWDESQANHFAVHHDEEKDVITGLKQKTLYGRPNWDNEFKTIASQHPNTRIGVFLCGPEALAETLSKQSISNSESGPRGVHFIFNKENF
Chain of Torsin-1A (Homo sapiens) (O14656 whole entry, looked up): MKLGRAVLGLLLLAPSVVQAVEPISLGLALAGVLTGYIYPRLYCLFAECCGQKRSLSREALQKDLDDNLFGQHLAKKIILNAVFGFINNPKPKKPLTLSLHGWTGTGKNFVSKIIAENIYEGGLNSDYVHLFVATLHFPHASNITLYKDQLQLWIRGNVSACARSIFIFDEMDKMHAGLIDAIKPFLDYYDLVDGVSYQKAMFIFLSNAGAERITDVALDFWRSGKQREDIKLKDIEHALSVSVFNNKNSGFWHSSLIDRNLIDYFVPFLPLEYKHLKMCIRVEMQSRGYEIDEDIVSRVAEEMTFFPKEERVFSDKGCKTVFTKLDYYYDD
Chain of Streptavidin (Streptomyces avidinii) (P22629 whole entry, looked up): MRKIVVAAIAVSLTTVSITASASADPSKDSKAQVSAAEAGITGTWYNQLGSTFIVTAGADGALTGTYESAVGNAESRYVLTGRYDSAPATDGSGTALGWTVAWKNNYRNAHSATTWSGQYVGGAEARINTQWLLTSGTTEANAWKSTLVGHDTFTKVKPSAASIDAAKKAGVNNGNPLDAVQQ
Chain of NADPH oxidase 4 (Homo sapiens) (Q9NPH5 whole entry, looked up): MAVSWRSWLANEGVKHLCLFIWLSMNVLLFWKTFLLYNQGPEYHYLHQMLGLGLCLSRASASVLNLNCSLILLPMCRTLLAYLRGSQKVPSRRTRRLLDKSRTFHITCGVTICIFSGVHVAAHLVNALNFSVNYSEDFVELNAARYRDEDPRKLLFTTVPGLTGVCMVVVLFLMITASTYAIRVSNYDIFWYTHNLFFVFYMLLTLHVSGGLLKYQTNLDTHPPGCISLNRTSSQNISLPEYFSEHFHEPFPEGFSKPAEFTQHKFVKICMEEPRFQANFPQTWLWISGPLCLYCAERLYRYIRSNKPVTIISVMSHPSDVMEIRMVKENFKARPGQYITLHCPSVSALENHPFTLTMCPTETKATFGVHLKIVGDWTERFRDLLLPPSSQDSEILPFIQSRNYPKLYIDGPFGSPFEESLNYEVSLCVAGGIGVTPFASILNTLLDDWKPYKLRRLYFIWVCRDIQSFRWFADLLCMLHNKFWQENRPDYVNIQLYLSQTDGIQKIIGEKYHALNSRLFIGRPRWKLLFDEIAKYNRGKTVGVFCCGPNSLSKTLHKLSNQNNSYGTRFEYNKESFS
Chain of NADPH oxidase 5 (Homo sapiens) (Q96PH1 whole entry, looked up): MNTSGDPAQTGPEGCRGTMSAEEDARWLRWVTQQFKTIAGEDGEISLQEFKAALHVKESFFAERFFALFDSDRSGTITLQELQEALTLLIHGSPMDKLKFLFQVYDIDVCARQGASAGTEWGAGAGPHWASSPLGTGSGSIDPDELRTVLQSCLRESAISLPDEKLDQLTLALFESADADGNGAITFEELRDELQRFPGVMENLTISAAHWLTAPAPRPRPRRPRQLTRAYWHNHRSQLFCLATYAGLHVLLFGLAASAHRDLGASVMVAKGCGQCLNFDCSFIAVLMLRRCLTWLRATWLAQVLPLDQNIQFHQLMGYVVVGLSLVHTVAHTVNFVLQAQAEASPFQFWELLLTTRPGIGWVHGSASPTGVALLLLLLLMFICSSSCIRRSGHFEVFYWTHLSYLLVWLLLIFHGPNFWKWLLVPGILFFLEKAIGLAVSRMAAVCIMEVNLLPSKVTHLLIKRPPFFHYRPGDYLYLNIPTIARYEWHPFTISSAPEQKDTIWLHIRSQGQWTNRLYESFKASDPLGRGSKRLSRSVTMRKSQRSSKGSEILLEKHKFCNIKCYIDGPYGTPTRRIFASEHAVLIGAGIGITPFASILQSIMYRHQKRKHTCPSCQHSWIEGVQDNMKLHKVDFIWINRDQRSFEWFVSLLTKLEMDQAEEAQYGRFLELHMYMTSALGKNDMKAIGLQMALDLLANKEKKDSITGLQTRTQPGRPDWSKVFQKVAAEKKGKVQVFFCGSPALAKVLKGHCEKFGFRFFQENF

For the compound `COCCOC(=O)N1C(=O)[C@@]2(c3cc(C#CC4(O)CCCCCC4)ccc31)[C@H](C(=O)Nc1nc3ccccc3s1)[C@H]1C(=O)O[C@H](c3ccccc3)[C@H](c3ccccc3)N1[C@@H]2c1ccc(OCCO)cc1`, the composite z-score in test [1] worked out at 0.564; in test [6] it was 0.587; in test [7], 0.366; in test [8], 0.669; in test [9], 0.849; in test [10], 1.42. Besides, the composite z-score in [12] was 0.411. The z-score in [2] is -3.02 (inactive); in test [3] it was -1.1 (inactive); in [4], -0.748 (inactive); in [5], 1.65 (inactive); in test [11], 0.197 (inactive); in test [13], 2.97 (inactive). For the same compound, the z-score in test [14] was 2.39 (inactive); in test [15], 1.73 (inactive); in [16], 2.27 (inactive); in [17], 0.481; in test [18], 0.566 (inactive); in test [19], -0.595 (inactive). Moreover, the z-score in test [20] came out at 0.0214.

As for `C=CCN1Cc2ccccc2[C@@H]2OC(c3ccc(OCCCO)cc3)=N[C@]2(CCS(=O)(=O)c2ccccc2)C1=O`, the composite z-score in [1] stood at 1.02; in [6], 0.316; in test [7], 0.122; in test [8], 0.625; in [9] it was 0.969; in test [10], 1.77. The compound further had a composite z-score in [12] of 0.415. In addition, the z-score in [2] was -2.93 (inactive); in [3] it was -0.491 (inactive); in [4] it was 2.65 (inactive); in test [5], -0.821 (inactive); in test [11], 0.576 (inactive); in test [13] it was 27.2 (active). The z-score was 20.3 (active) in test [14]; 2.26 (inactive) in test [15]; 3.22 (inactive) in [16]; -0.0454 in test [17]; -1.38 (inactive) in test [18]; 0.827 (inactive) in [19]. The z-score in test [20] worked out at 0.0284.

For the compound `O=c1cccc(-c2ccccc2Cl)o1`, the composite z-score in test [1] was -0.196; in test [6], 0.423; in test [7], 0.115; in test [8] it was 0.64; in test [9], 0.112; in test [10], 0.322. This compound also displayed a composite z-score in test [12] of -0.456. The z-score is -0.759 (inactive) in test [2]; 0.387 (inactive) in test [3]; 0.285 (inactive) in test [4]; 0.556 (inactive) in test [5]; -0.685 (inactive) in [11]; 0.298 (inactive) in [13]. Also, the z-score in test [14] is 0.585 (inactive); in [15], -0.187 (inactive); in [16] it was 0.414 (inactive); in test [17], -0.767; in [18] it was 0.182 (inactive); in [19] it was -0.914 (inactive). The compound further displayed a z-score in test [20] of 0.863.

On to `CC(C)NC(=O)[C@@]1(Cc2ccccc2I)c2ccccc2C(=O)N(Cc2ccccc2Cl)[C@H]1c1ccc(CO)cc1`, for which the composite z-score is 0.361 in test [1]; 0.746 in test [6]; -0.0557 in test [7]; 0.214 in test [8]; 0.891 in test [9]; 1 in [10]. Also, the composite z-score in test [12] came out at 0.223. The z-score is -2.21 (inactive) in test [2]; 0.5 (inactive) in test [3]; -0.464 (inactive) in [4]; -0.0764 (inactive) in test [5]; -0.522 (inactive) in [11]; 10.7 (active) in test [13]. In addition, the z-score in [14] was 1.77 (inactive); in [15], 0.614 (inactive); in test [16] it was 1.06 (inactive); in test [17] it was 0.026; in test [18], 0.284 (inactive); in test [19], 0.904 (inactive). Also, the z-score in test [20] came to 0.774.

Consider `C=CCN1C(=O)[C@]2(O[C@H](CCO)[C@@H]([Si](C)(C)c3ccc(OC)cc3)[C@@H]2C)c2cc(N(C=O)c3ccccc3)ccc21`, for which the composite z-score in [1] is -0.223; in [6], 0.0699; in test [7], -0.082; in test [8] it was -0.376; in test [9], 0.0507; in test [10], 0.572. The compound further gave a composite z-score in [12] of 0.0774. The z-score in [2] was -7.67 (inactive); in [3] it was -0.2 (inactive); in [4] it was 32.2 (active); in test [5], -3.14 (inactive); in [11] it was 0.35 (inactive); in [13], 9.23 (active). Moreover, the z-score in test [14] is 3.66 (inactive); in [15], -0.452 (inactive); in test [16] it was 2.29 (inactive); in test [17] it was 1.53; in test [18], 0.474 (inactive); in test [19] it was 0.446 (inactive). This compound also came in with a z-score in [20] of 0.327.

Consider `COCCOC(=O)N1C(=O)[C@@]2(c3cc(C#CC4=CCCCC4)ccc31)[C@H](c1ccc(OCCO)cc1)N1[C@H](c3ccccc3)[C@H](c3ccccc3)OC(=O)[C@H]1[C@@H]2C(=O)N1CCc2cc(OC)c(OC)cc2C1`, for which the composite z-score stood at 0.687 in test [1]; 0.606 in test [6]; 0.346 in test [7]; 0.359 in test [8]; 1.17 in test [9]; 1.32 in [10]. This compound came in with a composite z-score in test [12] of 0.26. Besides, the z-score in test [2] was -0.496 (inactive); in test [3], -0.536 (inactive); in test [4] it was -0.258 (inactive); in test [5], -0.513 (inactive); in test [11] it was 1.8 (inactive); in test [13], 3.15 (inactive). Further, the z-score in [14] is 2.02 (inactive); in [15], 0.817 (inactive); in [16] it was 1.13 (inactive); in test [17] it was 0.0337; in test [18] it was 0.711 (inactive); in test [19], 0.842 (inactive). Also, the z-score in test [20] was 1.43.

With `COc1ccc([C@H]2OC[C@@H]3CCC(=O)N32)cc1`, the composite z-score stood at 0.279 in test [1]; 0.711 in [6]; 0.114 in test [7]; 1.08 in test [8]; 0.214 in test [9]; 0.79 in test [10]. For the same compound, the composite z-score in [12] amounted to 0.0868. For the same compound, the z-score in test [2] is 0.638 (inactive); in [3], 0.495 (inactive); in test [4], 1.2 (inactive); in test [5] it was 0.426 (inactive); in test [11], 0.0137 (inactive); in test [13] it was 0.4 (inactive). Besides, the z-score was 0.698 (inactive) in [14]; -0.297 (inactive) in test [15]; 0.48 (inactive) in test [16]; 0.0166 in test [17]; 0.982 (inactive) in test [18]; 0.342 (inactive) in [19]. The compound also gave a z-score in test [20] of -0.0609.

`COc1ccccc1CN1C(=O)c2ccccc2[C@@]2(Cc3ccccc3N(CCCN(C)C)C2=O)[C@@H]1c1ccc(CO)cc1`: the composite z-score in [1] was -0.0961; in test [6], 0.224; in [7], -0.19; in [8] it was -0.0118; in test [9], 0.0265; in test [10] it was 0.243. This compound came in with a composite z-score in test [12] of -0.152. Besides, the z-score in test [2] was -4.71 (inactive); in test [3] it was -0.516 (inactive); in test [4], -0.0243 (inactive); in test [5], -0.926 (inactive); in [11], 2 (inactive); in test [13], 0.599 (inactive). The z-score in [14] is -0.678 (inactive); in [15], -0.795 (inactive); in test [16], -1.1 (inactive); in [17], 2.55; in test [18], -0.841 (inactive); in [19], -1.61 (inactive). In [20], this compound came in with a z-score of 1.51.
